Experimental data from PubChem BioAssay (NCI).
The panel holds about 83,000 compounds, 20% with a hit somewhere; the sample as a whole holds those more often.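 Assay: single dose, 48 h. Readout: percent growth (0 = no net growth; negative = cell death). Active: <10.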 The source made the active and inactive calls.

What follows are compounds tested on MDA-MB-468 breast (assay: NCI-60 one-dose screen, 48 h (100 = growth as untreated, 0 = no growth, -100 = all killed)). Conditions: 10 µM unless noted.
With `Cc1cc2ccccc2c(O)c1C#N` the growth was 117% (inactive).
With `Cn1c(=O)c2[nH]c(=S)n(Cc3ccccc3)c2n(C)c1=O` the growth was 115% (inactive).
For `COc1cc(-c2nnc(-c3c(-c4ccc(F)cc4)nc4ccccn34)o2)cc(OC)c1OC`, the growth was 99.4% (inactive).
In the case of `CN1CCN(c2ccc3nc(-c4[nH]ncc4Nc4ncnc5c4OCCCN5)[nH]c3c2)CC1`, the growth was -76.3% (active).
`CC1=NN(c2ccc(S(=O)(=O)O)cc2)C(=O)C1N=Nc1ccc(-c2ccc(N=Nc3ccc(OS(=O)(=O)c4ccc(C)cc4)cc3)c(S(=O)(=O)O)c2)cc1` (stereo not given) was tested, and the growth was 86.8% (inactive).
With `c1ccc2c(c1)ncn2-c1nc2ccccc2n2c1nc1ccccc12` the growth was -40.5% (active).
`COc1cc(NC(=O)c2cc(OC)c3ccn(C)c3c2)cc2c1C[C@]1(C)CC[C@@H](O)C(C)(C)[C@H]1O2` was tested, and the growth was 69.6% (inactive).
In the case of `COC(=O)N[C@H]1CCc2cc(OC)c(OC)c(OC)c2-c2ccc(SC)c(=O)cc21`, the growth was -32% (active).
In the case of `C=CCN1C(=O)[C@]2(SC1=S)[C@H](c1cccc(Cl)c1)CN(C)[C@]21C(=O)NC2C=CC(Cl)=C[C@H]21` (stereo not given in full), the growth was 27% (inactive).
In the case of `CCn1cc(CNc2ccc(C(=O)Nc3ccc4ccccc4c3)cc2)c(C)n1`, the growth was 24.5% (inactive).
For `Clc1cc(Cl)cc(N2N=C(c3cccc(Nc4ccncc4)c3)CC2c2ccc(Br)cc2)c1` (stereo not given), the growth was 44.9% (inactive).
With `O=C1Cc2cc(CCN3CCN(c4nsc5ccccc45)CC3)c(Cl)cc2N1` the growth was 49.1% (inactive).
For `O=C1/C(=C\c2ccc(Cl)cc2)CN(C(=O)c2ccccc2)C/C1=C\c1ccc(Cl)cc1`, the growth was -17.7% (active).
`CCCCCCOc1ccc(C2(Cl)c3ccccc3N(C)c3ccccc32)cc1` was tested, and the growth was 50.3% (inactive).
In the case of `Cc1cnc(SCc2ccc(Cl)cc2)[nH]c1=S`, the growth was 110% (inactive).
For `CCN(CC)c1ccc(/C=N/NC(=O)CSc2nc3ccccc3c(=O)n2Cc2ccc(S(N)(=O)=O)cc2)c(O)c1`, the growth was -11% (active).
With `c1ccc2c(NCCCN3CCN(CCCNc4c5ccccc5nc5ccccc45)CC3)c3ccccc3nc2c1` the growth was -73.2% [100 µM] (active).
In the case of `CCCCCCCCN(CCO)CCCCCCCC`, the growth was 98.7% (inactive).
In the case of `CCCNc1nc2ccccc2c2c1S(=O)(=O)c1ccc(Cl)cc1C2=O`, the growth was 3.32% (active).
With `Nc1nc(N)c2c(n1)NC1(C=C(O)c3ccccc31)C1=C(N2)c2ccccc2C1=O` (stereo not given) the growth was 127% (inactive).
In the case of `Cc1cc(N2CCCCCC2)nc(N2CCN(CC(=O)Nc3ccc4c(ccn4Cc4ccccc4)c3)CC2)n1`, the growth was 17.4% (inactive).
In the case of `COc1cccc(NC(=O)c2sc3nc(C)c(C(C)=O)cc3c2N)c1`, the growth was -14.8% (active).
`CC1(C)C(=O)/C(=C\c2cccnc2)C[C@]2(C)[C@H]3CC=C4[C@@H]5C[C@@](C)(C(=O)O)CC[C@]5(C)CC[C@@]4(C)[C@]3(C)CC[C@@H]12` was tested, and the growth was 95.8% (inactive).
With `CCCCCCCCCCCCCCCCNC(=O)Nc1ccc(C)c(NC(=O)NCCCCCCCCCCCCCCCC)c1` the growth was 101% (inactive).
For `Cn1cc(-c2csc(-c3cn(C)c4ncccc34)n2)c2cc(F)cnc21`, the growth was -10.1% (active).
`C=CCc1c(O)c(C(=O)/C=C/c2ccc(Cl)cc2)c(OC)c2ccoc12` was tested, and the growth was 19.9% (inactive).
`O=C(/C=C/c1cccc(F)c1)c1cccc(OCCCOc2cccc(C(=O)/C=C/c3cccc(F)c3)c2)c1` was tested, and the growth was 75.2% (inactive).
With `O=C1NC(=O)C2C(=O)NC(=O)C1C21CCc2ccccc21` (stereo not given) the growth was 101% (inactive).
With `Cn1cnc([N+](=O)[O-])c1/C=C1\Oc2ccc(Br)cc2C1=O` the growth was 80.9% (inactive).
For `CCCCCCCCCN(CCCCCCCCC)C(C)C(=O)c1ccc2cc(Br)c3ccccc3c2c1` (stereo not given), the growth was 99.2% (inactive).
With `CCOc1nc(-c2ccco2)n2nc(-c3ccco3)cc2n1` the growth was -5.05% (active).
In the case of `Cc1cccc2nc3ccccc3c(Nc3ccc(NS(C)(=O)=O)cc3)c12`, the growth was 67.9% (inactive).
For `CCCCNc1ccc(C#N)c(OCCN(CC)CC)c1`, the growth was 90.1% (inactive).
In the case of `CCN1CCN(C(=S)SCC(=O)Nc2nc3ccc(C)cc3s2)CC1`, the growth was 104% (inactive).
In the case of `c1ccc2c(Cc3csc4ccccc34)csc2c1`, the growth was 74% (inactive).
With `O=C1c2c(c3c4cc(Br)ccc4[nH]c3c3ccc4ccccc4c23)C(=O)N1CCN1CCNCC1` the growth was 79.6% (inactive).
`COc1cc2nc(Nc3cccc(C(=O)O)c3)nc(N)c2cc1OC` was tested, and the growth was 108% (inactive).
With `O=C(Cc1ccc(/C=C/C(=O)c2ncc[nH]2)cc1)Nc1cc(F)c(F)c(F)c1` the growth was 8.95% (active).
`O=C1C[C@H](Sc2nc(-c3ccc(F)cc3)cc(C(F)(F)F)n2)[C@H]2CO[C@@H]1O2` was tested, and the growth was 71.4% (inactive).
With `CN(C)Cc1ccc(NC(=O)c2cncc(C#Cc3cnc(N)c4ncccc34)c2)cc1C(F)(F)F` the growth was 84% (inactive).
